Results on 31 compounds are retold here after PubChem BioAssay (NCATS).

Inconclusive results are not listed. Calls of active or inactive are those of the source. Unless noted, calls come from the whole dose curve.

The nature of assay [1]: qHTS for Inhibitors of the Functional Ribonucleoprotein Complex (vRNP) of Lassa (LASV) Arenavirus: LASV Primary Screen - GLuc reporter signal (AID 1347082; calls by dose curve; tested in HEK293 reporter line; note: nearly all actives have a fitted effect of over 60% in size).
A short description of assay [2]: qHTS for Inhibitors of the Functional Ribonucleoprotein Complex (vRNP) of Lassa (LASV) Arenavirus: Viability assay - alamar blue signal for LASV Primary Screen (AID 1347083; calls by dose curve; tested in HEK293 reporter line; note: nearly all actives have a fitted effect of over 80% in size).
Assay [3] is described as follows: qHTS for Inhibitors of the Functional Ribonucleoprotein Complex (vRNP) of Lymphocytic Choriomeningitis Arenaviruses (LCMV): Viability assay - alamar blue signal for LCMV Primary Screen (AID 1347085; calls by dose curve; tested in HEK293 reporter line; note: nearly all actives have a fitted effect of over 80% in size).
Assay [4] concerns the target Nucleoprotein (Lymphocytic choriomeningitis virus (strain Armstrong)) (UniProt P09992). The assay is described as follows: qHTS for Inhibitors of the Functional Ribonucleoprotein Complex (vRNP) of Lymphocytic Choriomeningitis Arenaviruses (LCMV): LCMV Primary Screen - GLuc reporter signal (AID 1347086). Note: nearly all actives have a fitted effect of over 70% in size.
Potency is the fitted concentration of half-maximal effect.

Sequence of Nucleoprotein (Lymphocytic choriomeningitis virus (strain Armstrong)) (P09992 whole entry, looked up): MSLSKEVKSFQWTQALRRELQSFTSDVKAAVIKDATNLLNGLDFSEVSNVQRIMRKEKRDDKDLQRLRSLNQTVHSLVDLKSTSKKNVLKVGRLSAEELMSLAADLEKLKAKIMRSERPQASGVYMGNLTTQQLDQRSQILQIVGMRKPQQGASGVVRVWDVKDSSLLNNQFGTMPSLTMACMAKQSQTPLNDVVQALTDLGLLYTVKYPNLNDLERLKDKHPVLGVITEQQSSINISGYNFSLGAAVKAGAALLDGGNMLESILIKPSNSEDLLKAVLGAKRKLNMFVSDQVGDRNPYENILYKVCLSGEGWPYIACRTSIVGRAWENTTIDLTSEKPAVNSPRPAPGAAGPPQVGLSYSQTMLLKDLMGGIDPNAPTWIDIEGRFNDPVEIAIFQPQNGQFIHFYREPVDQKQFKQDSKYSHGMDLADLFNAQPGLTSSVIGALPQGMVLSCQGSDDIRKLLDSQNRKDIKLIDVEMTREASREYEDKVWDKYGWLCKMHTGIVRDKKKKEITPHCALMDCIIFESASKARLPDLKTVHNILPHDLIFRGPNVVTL

As to `CC=C(C)C(=O)OC1CCN2CC=C(COC(=O)C(O)(C(C)OC)C(C)(C)O)C12` (centres undefined), the Potency result in assay [1], in assay [2], in assay [3] and in assay [4] was “inactive” in each case.

Regarding `CC(=O)OC1[C@H](Oc2c(O)c(C)c3c4c2[C@@H](C)CC[C@@H]4[C@@H](C)C[C@@H]3C=C(C)C)OC[C@@H](O)[C@@H]1O` (some centres undefined), the Potency entry in assay [1], in assay [2], in assay [3] and in assay [4] was “inactive” in each case.

With `O=C(CCCCO)CCCCCCCC[C@H]1N[C@H](CO)[C@H](O)[C@@H]1O[C@@H]1O[C@H](CO)[C@@H](O)[C@H](O)[C@H]1O`, the Potency result in assay [1], in assay [2], in assay [3] and in assay [4] was “inactive” throughout.

As to `CN[C@H]1[C@@H](O)[C@@H]2O[C@@H]3O[C@H](C)CC(=O)[C@]3(O)O[C@@H]2[C@@H](NC)[C@H]1O`, the Potency in assay [1] is 5.44 µM (active); in assay [2] it was 7.69 µM (active); in assay [3], 2.43 µM (active); in assay [4], 1.72 µM (active).

In the case of `OC[C@H]1O[C@H](OCc2ccccc2)[C@H](O[C@@H]2OC[C@@H](O)[C@H](O)[C@H]2O)[C@@H](O)[C@@H]1O`, the Potency entry in assay [1], in assay [2], in assay [3] and in assay [4] was “inactive” in each case.

Consider `CCCCCCCCOS(=O)(=O)O`, for which the Potency entry in assay [1], in assay [2], in assay [3] and in assay [4] was “inactive” each time.

For `CC1C(=O)OC2CCN3CC=C(COC(=O)C(C)(O)C1(C)O)C23` (centres undefined), the Potency entry in assay [1], in assay [2], in assay [3] and in assay [4] was “inactive” in each case.

For the compound `COC(=O)CC1[C@@]2(C)C[C@]34OC5(C)OC6(C7CC(=O)OC(c8ccoc8)[C@]7(C)CCC6(O5)[C@]13C)C(OC(C)=O)[C@]4(OC(C)=O)C2OC(C)=O` (some centres undefined), the Potency result in assay [1], in assay [2], in assay [3] and in assay [4] was “inactive” each time.

For the compound `O=C(O)Cn1ccnc1`, the Potency entry in assay [1], in assay [2], in assay [3] and in assay [4] was “inactive” each time.

For `Cc1cnccn1`, the Potency entry in assay [1], in assay [2], in assay [3] and in assay [4] was “inactive” each time.

On to `C=CC(C)(CCC=C(C)C)OC(=O)CC(C)C` (centres undefined), for which the Potency entry in assay [1], in assay [2], in assay [3] and in assay [4] was “inactive” each time.

In the case of `O=C(O)c1ccco1`, the Potency entry in assay [1], in assay [2], in assay [3] and in assay [4] was “inactive” each time.

`COC(C)(C)[C@@H](O)COc1c2ccoc2cc2oc(=O)ccc12`: the Potency entry in assay [1], in assay [2], in assay [3] and in assay [4] was “inactive” each time.

Regarding `CC/C=C\CCOC(=O)c1ccccc1`, the Potency entry in assay [1], in assay [2], in assay [3] and in assay [4] was “inactive” each time.

In the case of `CCN1C[C@]2(C)CC[C@H](OC)[C@@]34[C@H]1C1(OCO[C@@]15C[C@H](OC)C1C[C@]3(O)C5[C@H]1OC)[C@@H](O)[C@H]24`, the Potency entry in assay [1], in assay [2], in assay [3] and in assay [4] was “inactive” each time.

Turning to `OCCC(O)CO` (centres undefined), the Potency entry in assay [1], in assay [2], in assay [3] and in assay [4] was “inactive” in each case.

With `COc1ccc(C2CC(=O)c3c(O)cc(O)cc3O2)c(CC=C(C)C)c1OC` (centres undefined), the Potency entry in assay [1], in assay [2], in assay [3] and in assay [4] was “inactive” throughout.

Take `C[C@@H]1CC(=O)[C@H]2CC(CO)=CCC[C@@H]2[C@@]1(C)CC/C(=C/CO)CO`: the Potency result in assay [1], in assay [2], in assay [3] and in assay [4] was “inactive” in each case.

For the compound `C=C1CCC2[C@](C)(CO)C(O)CC[C@]2(C)C1CC=C1C(=O)OCC1O` (some centres undefined), the Potency result in assay [1], in assay [2], in assay [3] and in assay [4] was “inactive” throughout.

With `C/C(=C/CCC(C)[C@H]1CC[C@@]2(C)C3=C(CC[C@]12C)[C@@]1(C)CCC(=O)C(C)(C)[C@@H]1CC3)C(=O)O` (some centres undefined), the Potency result in assay [1], in assay [2], in assay [3] and in assay [4] was “inactive” each time.

For `COc1cc2ccc(=O)oc2cc1O`, the Potency result in assay [1], in assay [2], in assay [3] and in assay [4] was “inactive” in each case.

Consider `C=CCNC1=C2C[C@@H](C)C[C@H](OC)[C@@H](O)[C@@H](C)C=C(C)[C@H](OC(N)=O)[C@@H](OC)C=CC=C(C)C(=O)NC(=CC1=O)C2=O`, for which the Potency in assay [1] is 8.63 µM (active); in assay [2], 6.85 µM (active); in assay [3], 15.3 µM (active); in assay [4], 4.32 µM (active).

Turning to `CCCCc1ccc(O)cc1`, the Potency entry in assay [1], in assay [2], in assay [3] and in assay [4] was “inactive” in each case.

As to `CCC/C=C/C/C=C/C=C/C=N/NN=O`, the Potency result in assay [1], in assay [2], in assay [3] and in assay [4] was “inactive” in each case.

Consider `CC(=O)Nc1ccccc1O`, for which the Potency result in assay [1], in assay [2], in assay [3] and in assay [4] was “inactive” in each case.

With `NC1(C(=O)N[C@@H](CCO)c2ccc(Cl)cc2)CCN(c2ncnc3[nH]ccc23)CC1`, the Potency is 0.968 µM (active) in assay [1], 0.385 µM (active) in assay [2], 0.611 µM (active) in assay [3] and 1.72 µM (active) in assay [4].

`O=c1[nH]cnc2c1ncn2C1OCC(O)C(O)C1O` (centres undefined): the Potency result in assay [1], in assay [2], in assay [3] and in assay [4] was “inactive” in each case.

With `CC(=O)O[C@H]1CC[C@@]2(C)[C@H](C1)C(=O)C[C@H]1[C@@H]3CC[C@@H]4[C@@H](CN5C[C@@H](C)CC[C@H]5[C@@]4(C)O)[C@@H]3C[C@@H]12`, the Potency result in assay [1], in assay [2], in assay [3] and in assay [4] was “inactive” in each case.

`CC1=C[C@H]2OC(=O)[C@@H](C)[C@H]2C[C@@H]2[C@H]1C[C@@H](O)[C@@]2(C)O`: the Potency result in assay [1], in assay [2], in assay [3] and in assay [4] was “inactive” throughout.

As for `COC(=O)C1=CO[C@@H](OC2OC(CO)C(O)C(O)C2O)[C@@H]2C(CO)=CC[C@H]12` (some centres undefined), the Potency entry in assay [1], in assay [2], in assay [3] and in assay [4] was “inactive” each time.

For the compound `O=Cc1ccnc2ccccc12`, the Potency entry in assay [1], in assay [2], in assay [3] and in assay [4] was “inactive” each time.
